From PMC8384837, “Expanding the binding specificity for RNA recognition by a PUF domain” come the findings set out here.

The target of the first assay is PUM1 PUF domain R4-EYL (Homo sapiens, UniProt Q14671 828-1176, N971E;H972Y;Q975L). Briefly: yeast three-hybrid, YBZ-1, SC-Leu-His + 0.5 mM 3-AT, 4 days. Particulars: tags: N-Gal4 AD-HA kept; label: inside an RPR1-promoter hybrid RNA with tandem MS2 sites; ssRNA. In short, it runs like this: (§1)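 A centromeric plasmid in strain YBZ-1 co-expressed Pumilio-1 PUF domain libraries, randomized at the three base-contacting residues of each repeat, with matching RNA elements; the strain carries a LexA–MS2 coat fusion and a HIS3 reporter. After four days on SC-Leu (input) or SC-Leu-His + 0.5 mM 3-AT (selection), the repeat regions were PCR-amplified and Illumina-sequenced. The interaction score is the log change in variant frequency from input to selection, using log2 and a pseudocount of 1 where absent.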
Chain of PUM1 PUF domain R4-EYL (Q14671 828-1176 N971E/H972Y/Q975L): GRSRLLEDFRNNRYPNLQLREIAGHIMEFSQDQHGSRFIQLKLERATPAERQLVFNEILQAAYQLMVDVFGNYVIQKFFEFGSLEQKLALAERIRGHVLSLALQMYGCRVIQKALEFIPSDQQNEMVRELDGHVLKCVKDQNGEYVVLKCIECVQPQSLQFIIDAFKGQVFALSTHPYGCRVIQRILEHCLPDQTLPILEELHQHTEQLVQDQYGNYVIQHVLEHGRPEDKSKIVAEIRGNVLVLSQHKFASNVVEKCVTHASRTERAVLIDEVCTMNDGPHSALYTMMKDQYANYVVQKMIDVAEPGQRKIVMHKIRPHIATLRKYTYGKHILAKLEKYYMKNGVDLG
With “GGCUAGAACUAGUGGAUCCCCCGGCGCCCGGCGGCUCGAGCCCGGGUAAGUGUAAAUAGUCUGCAUGCCGCCGGGCGCCAUGCCUGCAGGUCGACUCUAGAAAACAUG”, the binding signal is 4.64 log2 enrichment (interaction score). On the same count and under the same terms, as for “GGCUAGAACUAGUGGAUCCCCCGGCGCCCGGCGGCUCGAGCCCGGGUAAGUGUACAUAGUCUGCAUGCCGCCGGGCGCCAUGCCUGCAGGUCGACUCUAGAAAACAUG”, the figure is 1.81 log2 enrichment (interaction score); as for “GGCUAGAACUAGUGGAUCCCCCGGCGCCCGGCGGCUCGAGCCCGGGUAAGUGUAUAUAGUCUGCAUGCCGCCGGGCGCCAUGCCUGCAGGUCGACUCUAGAAAACAUG”, 3.34 log2 enrichment (interaction score).

For the next assay, the target named is PUM1 PUF domain R5-DHN (Homo sapiens, UniProt Q14671 828-1176, C1007D;R1008H;Q1011N). The description is as above. Particulars: tags: N-Gal4 AD-HA kept; label: inside an RPR1-promoter hybrid RNA with tandem MS2 sites; ssRNA. In short, it runs like this: as §1
In the case of “GGCUAGAACUAGUGGAUCCCCCGGCGCCCGGCGGCUCGAGCCCGGGUAAGUGUAAAUAGUCUGCAUGCCGCCGGGCGCCAUGCCUGCAGGUCGACUCUAGAAAACAUG”, the binding signal is 3.41 log2 enrichment (interaction score). For “GGCUAGAACUAGUGGAUCCCCCGGCGCCCGGCGGCUCGAGCCCGGGUAAGUGUUAAUAGUCUGCAUGCCGCCGGGCGCCAUGCCUGCAGGUCGACUCUAGAAAACAUG”, the binding signal was 2.22 log2 enrichment (interaction score). Still for that read-out and setting: as for “GGCUAGAACUAGUGGAUCCCCCGGCGCCCGGCGGCUCGAGCCCGGGUAAGUGUGAAUAGUCUGCAUGCCGCCGGGCGCCAUGCCUGCAGGUCGACUCUAGAAAACAUG”, the figure is 2.35 log2 enrichment (interaction score).
